Measured values: the supplement of paper PMC13380429
Unmarked numbers belong to inactive results.

test system: Vero E6 infected with SARS-CoV-2; test: inhibition of SARS-CoV-2 cytopathic effect; higher = more antiviral protection, active = above 15; conditions: 833.33 nM; 48 h

SMILES | inhibition of SARS-CoV-2 cytopathic effect
CCC(=O)O[C@@H]1CC(=O)O[C@H](C)C/C=C/C=C/[C@H](OC(C)=O)[C@H](C)C[C@H](CC=O)[C@H](O[C@@H]2O[C@H](C)[C@@H](O[C@H]3C[C@@](C)(OC(C)=O)[C@@H](OC(=O)CC)[C@H](C)O3)[C@H](N(C)C)[C@H]2O)[C@H]1OC [miocamycin] | 3.25%
Cc1ccsc1C(=CCCN1CCC[C@@H](C(=O)O)C1)c1sccc1C [tiagabine] | -3.02%
Clc1ccccc1C(c1ccccc1)(c1ccccc1)n1cccn1 | 1.1%
CCCCN1CCC(CNC(=O)c2c3n(c4ccccc24)CCCO3)CC1 [piboserod] | -0.97%
Cn1cc(C2=C(c3cn(CCCSC(=N)N)c4ccccc34)C(=O)NC2=O)c2ccccc21 [bisindolylmaleimide-IX] | 1%
CCCN(CCc1cccs1)[C@H]1CCc2c(O)cccc2C1 [rotigotine] | -1.26%
CC(=O)N[C@@H](Cc1c[nH]c2ccccc12)C(=O)OCc1cc(C(F)(F)F)cc(C(F)(F)F)c1 | 1.61%
CCOc1ccccc1C(N)=O [ethenzamide] | 2.62%
OCCN1CCN(CCCN2c3ccccc3C=Cc3ccccc32)CC1 [opipramol] | -1.41%
C[C@H](Oc1cc(-c2cnn(C3CCNCC3)c2)cnc1N)c1c(Cl)ccc(F)c1Cl [crizotinib-(S)] | -0.47%
CCC(=O)O[C@]1(C(=O)CO)CC[C@H]2[C@@H]3CCC4=CC(=O)CC[C@]4(C)[C@H]3CC[C@@]21C | 1.21%
Cc1cccc(-c2n[nH]cc2-c2ccc3ncccc3n2)n1 [repsox] | -4.59%
O=C(Cc1ccc(-c2ccc(OCCN3CCOCC3)cc2)cn1)NCc1ccccc1 | -1.51%
Nc1ncnc2nc(-c3ccc(N4CCOCC4)nc3)cc(-c3cccc(Br)c3)c12 | -0.05%
Cc1nc(C)c(C)nc1C [chuanxiongzine] | 5.75%
O=C(CCCN1CC=C(n2c(=O)[nH]c3ccccc32)CC1)c1ccc(F)cc1 [droperidol] | -0.44%
CC1(C)CC[C@]2(NC(=O)C(C)(F)F)CC[C@]3(C)[C@H](C(=O)C=C4[C@@]5(C)C=C(C#N)C(=O)C(C)(C)[C@@H]5CC[C@]43C)[C@@H]2C1 [Omaveloxolone (RTA-408)] | 17.2% (active)
N[C@H](C(=O)O)c1ccc(O)cc1 [oxfenicine] | 0.58%
CCS(=O)(=O)N1CCC[C@@H]2CN3CCc4cc(OC)ccc4[C@@H]3C[C@@H]21 | 5.17%
O=C(Nc1cc(C(F)(F)F)cc(C(F)(F)F)c1)Nc1c(Br)cc(Br)cc1-c1nnn[nH]1 | -2.22%

SMILES | inhibition of SARS-CoV-2 cytopathic effect
CC(NC(=O)c1ccccc1/N=C/c1c(O)ccc2ccccc12)c1ccccc1 (centres undefined) [sirtinol] | -2.85%
Cc1ccc(Cl)c(Nc2ccccc2C(=O)O)c1Cl [meclofenamic-acid] | 0.39%
COc1cc(-c2cc(-c3cccc(O)c3)cnc2N)cc(OC)c1OC | 1.55%
Brc1c(Br)c(Br)c2[nH]nnc2c1Br [4,5,6,7-tetrabromobenzotriazole] | 1.63%
C=C(C)CN1CC[C@]23c4c5ccc(O)c4O[C@H]2c2[nH]c4ccccc4c2C[C@@]3(O)C1C5 | 0.21%
O=C(Nc1ccccc1F)N[C@H]1N=C(c2ccccc2)c2ccccc2NC1=O | -1.67%
O=C(O)[C@@H]1C[C@@H](C2CCCCC2)CN1C(=O)CP(=O)(O)CCCCc1ccccc1 [fosinoprilat] | 0.83%
Nc1nc2ccc(OC(F)(F)F)cc2s1 [riluzole] | 3.82%
C[C@H](N)C(=O)N[C@@]1(C(=O)O)C[C@@H](Sc2nnc[nH]2)[C@H]2[C@H](C(=O)O)[C@H]21 | -1.13%
O=C/C=C/c1ccccc1 [cinnamaldehyde] | 3.28%
NS(=O)(=O)c1cc2c(cc1Cl)N=C(CSCc1ccccc1)NS2(=O)=O [benzthiazide] | 2.56%
CN1CCN(C2=Cc3ccccc3Oc3ccc(Cl)cc32)CC1 | -1.6%
CCCCC(CC)CCC(CC(C)C)OS(=O)(=O)O (centres undefined) [sodium-tetradecyl-sulfate] | 1.74%
O=C(O)Cc1cccc2c(=O)cc(-c3ccccc3)oc12 [mitoflaxone] | 1.5%
Cc1c(N)cccc1Cn1ccc(OCCc2cccs2)cc1=O | 0.66%
COc1cc(OCc2cccc(-c3ccccc3)c2C)cc(OC)c1CN1CCCC[C@H]1C(=O)O [PD1-PDL-inhibitor-1] | 0.14%
Cc1ccsc1/C=C/C1=NCCCN1C [morantel] | -5.69%
CC[C@@H]1C(=O)N(C)c2cnc(Nc3ccc(C(=O)N[C@H]4CC[C@H](N5CCN(CC6CC6)CC5)CC4)cc3OC)nc2N1C(C)C [volasertib] | -9.3%
COC(=O)[C@@H](N)CCCNC(=N)N[N+](=O)[O-] | -3.06%
